Source: PubChem BioAssay AID1672 (Johns Hopkins Ion Channel Center, 2009)
The campaign covered roughly 310,000 compounds. About 2,600 (0.84%) were called active. For the sample, actives were picked, then their nearest neighbours and some compounds at random. A number with no mark means an inactive call.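 The calls were made as follows: active = fluorescence ratio B-score at or below minus 3 SD of library scores, with starting-brightness B-score within 2 SD (cut at about -4.2 in these data); inactive = the rest.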

target: Inward rectifier potassium channel 2 (Mus musculus) (UniProt P35561); assay: blocks the mouse Kir2.1 inward-rectifier potassium channel (AID 1672); details: HEK293-Kir2.1, FluxOR thallium flux fluorescence; at 10 µM; stronger effect = lower value;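 also: channel flux triggered by added potassium and thallium sulfate stimulus; B-score of peak minus minimum fluorescence over baseline after thallium stimulus; more negative B-score means stronger Kir2.1 block with less thallium influx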
Sequence (P35561 whole entry, looked up): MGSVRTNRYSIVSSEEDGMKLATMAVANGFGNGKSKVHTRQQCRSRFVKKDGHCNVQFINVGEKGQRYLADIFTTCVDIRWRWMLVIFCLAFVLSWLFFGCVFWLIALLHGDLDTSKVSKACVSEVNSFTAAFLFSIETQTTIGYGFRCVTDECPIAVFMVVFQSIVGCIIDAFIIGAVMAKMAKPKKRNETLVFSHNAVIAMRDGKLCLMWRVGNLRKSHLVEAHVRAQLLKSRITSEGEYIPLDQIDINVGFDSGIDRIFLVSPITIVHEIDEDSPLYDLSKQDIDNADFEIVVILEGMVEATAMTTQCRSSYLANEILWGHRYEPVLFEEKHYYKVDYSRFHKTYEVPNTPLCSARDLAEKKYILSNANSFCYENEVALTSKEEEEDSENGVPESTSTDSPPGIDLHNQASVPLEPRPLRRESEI

SMILES	B-score
CCc1nnc(NS(=O)(=O)c2ccc(NC(=O)c3cccc(OC(F)(F)C(F)F)c3)cc2)s1	-0.69
O=C(c1ccc(OC2CCN(C/C=C/c3ccc(F)cc3)CC2)cc1)N1CCCCC1	-2.2
Cc1ccc(S(=O)(=O)NC(C)C(=O)NCc2ccc(Cl)cc2)cc1 (stereo unspecified)	1.6
CCOC(=O)c1c(C)[nH]c(C(=O)OCC(=O)N2CCCC2=O)c1C	-0.25
CC1CCN(c2ccc(-c3ccc(NC(=O)c4ccco4)cc3)nn2)CC1	2.11
O=C(/C=C/c1ccc2c(c1)OCO2)NCc1ccc(F)cc1	-0.53
CC(=O)N(C1=C(Cl)C(=O)c2ccccc2C1=O)c1ccc(C(=O)O)cc1	-11 (active)
CCn1c(SC(C)C(=O)Nc2ccc(N3CCOCC3)cc2)nnc1-c1ccco1 (stereo unspecified)	-1.79
CSc1ccc(CN2C(=O)NC3(CCCCCC3)C2=O)cc1	1.22
CCOc1cc(C(=O)Nc2ccc(S(=O)(=O)Nc3cnc4ccccc4n3)cc2)cc(OCC)c1OCC	1.91
Cc1ccc(C(C)C)cc1OCCN1CCCC1	-1.08
Cc1ccc(Nc2c3c(nc4ccccc24)CCC3)cc1	-15.2 (active)
CCOc1ccc(C(=O)Nc2cc(Cl)ccc2-n2cncn2)cc1OC	-2.32
NC(=O)CSc1nnc(NC(=O)c2ccc3ccccc3c2)s1	1.23
CCN(CC(=O)Nc1cc(Cl)ccc1C)C(=O)Cn1c(=O)cnc2ccccc21	-0.02
CN(c1ccccc1)S(=O)(=O)c1ccc(NC(=O)COc2ccccc2)cc1	-1
CN(Cc1ccccc1)CC(O)COc1ccc(CNCc2cc3ccccc3s2)cc1 (stereo unspecified)	-11.4 (active)
CC(Nc1nc(N2CCCC2)nc2ccccc12)c1ccccc1 (stereo unspecified)	-4.56 (active)
Cc1cc(C)c(C)c(S(=O)(=O)Nc2ccc(O)cc2)c1C	-9.99 (active)
CCN1C(=O)[C@@H]2[C@@H](c3ccc(-c4cccc(Cl)c4)cc3)N3CCC[C@@]3(C(=O)OC)[C@@H]2C1=O	0
COc1ccc(NC(=S)NCC2CCN(c3ccc(OC)cc3)C2)cc1 (stereo unspecified)	1.12
CCOC(=O)CN(C)Cc1c[nH]c2ccccc12	0.81

SMILES	B-score
CN(C1CCS(=O)(=O)C1)S(=O)(=O)c1ccc2ccccc2c1 (stereo unspecified)	-2.88
CN(C)C(CNC(=O)c1cccc(S(=O)(=O)Nc2ccc(Br)cc2)c1)c1ccco1 (stereo unspecified)	0.84
Cc1cccc(C(=O)NCC(=O)OCC(=O)N2CC3(C)CC2CC(C)(C)C3)c1 (stereo unspecified)	1.23
C=CCc1cc(S(=O)(=O)c2ccc(O)c(CC=C)c2)ccc1O	-6.7 (active)
c1ccc(-c2ccccc2OCCN2CCCCC2)cc1	-1.64
Cc1ccc(-c2cc(=O)[nH]c(NCc3ccccc3)n2)cc1	-1.96
CCN(CC(=O)Nc1ccc(NC(C)=O)cc1)C(=O)C1CC(=O)N(Cc2ccc(C)cc2)C1 (stereo unspecified)	1.85
Cc1cc(=O)oc2cc(NC(=O)C(C)Oc3ccccc3)ccc12 (stereo unspecified)	0.76
N=c1c2c(-c3ccccc3)c(-c3ccccc3)n(Cc3ccccc3)c2ncn1CCCO	-6.86 (active)
COc1ccccc1OCC(O)CN1CCOCC1 (stereo unspecified)	1.4
COc1ccc(Cn2nnc3c(=O)[nH]c(C4CCN(C(=O)c5ccccc5Cl)CC4)nc32)cc1	1.59
COc1cccc(CN(C)CC(=O)Nc2sc3c(c2C#N)CCC3)c1	1.34
CCCOc1ccc(C(=O)C(CCC(CNCC)C(=O)c2ccc(OCCC)cc2)CNCC)cc1 (stereo unspecified)	-6.16 (active)
CC1CCC2(CC1)NC(=O)N(CC(=O)c1ccc3c(c1)OCO3)C2=O (stereo unspecified)	0.27
CCOc1cc(N2CCOCC2)c(OCC)cc1NC(=O)COc1cccc(Cl)c1	-0.59
O=C(NC1C2CC3CC(C2)CC1C3)c1ccc(N2CCNCC2)c([N+](=O)[O-])c1 (stereo unspecified)	0.7
COCCNCCOCCOc1cccc(OC)c1	-0.8
COc1cc2ccccc2cc1C(=O)Nc1ccncc1	-0.09
C=CS(=O)c1sc(Cl)c(N2CCOCC2)c1[N+](=O)[O-] (stereo unspecified)	-4.54 (active)
Cc1nn(C)cc1C(=O)c1ccccc1	0.22
CN(C)CC(O)COc1ccc(C(C)(C)c2ccc(OCC(O)CN(C)C)cc2)cc1 (stereo unspecified)	-2.29
COc1c(C=O)c(CCN(C)C(=O)c2ccc(F)cc2)cc2c1OCO2	-4.35 (active)

SMILES	B-score
O=[N+]([O-])c1ncc(Br)cc1Nc1ccccc1	0.16
CCN(CC(=O)Nc1cccc(S(=O)(=O)N2CCCCC2)c1)Cc1ccccc1	-0.91
COc1ccc(CNC(=O)C2CCCC2)cc1	1.06
CCCc1cc(=O)[nH]c(SCC(=O)c2c(N)n(CC(C)C)c(=O)n(C)c2=O)n1	0.93
C=CCNC(=S)/N=c1/ccccn1Cc1ccccc1	-6.6 (active)
COc1ccc(S(=O)(=O)NCC(c2ccc(C)cc2)N2CCN(C)CC2)cc1OC (stereo unspecified)	1.23
CCN(CC)CCC(c1ccc2c(c1)OCO2)c1c(OC)cc(OC)c2c(-c3ccccc3)cc(=O)oc12 (stereo unspecified)	-6.31 (active)
CC(=O)Nc1ccc(C(=O)Nc2cccc(S(=O)(=O)NC3=NCCC3)c2)cc1	-0.82
COc1ccc(CNC(=O)C(=O)N2CCC3(CC2)OCCN3S(=O)(=O)c2ccc(C)cc2)cc1	0.4
COc1ccc(C(=O)Nc2ccccc2C(=O)N2CCN(c3ccccc3)CC2)cc1	0.29
CCCCOc1ccc(C(=O)NCc2ccncc2)cc1	0.24
N#Cc1cccc(Nc2c3c(nc4ccccc24)CCCC3)c1	-0.49
Cc1cc(Nc2ccc(Br)cc2)nc2ccccc12	-0.01
O=C(Cc1ccccc1)NCc1ccc(F)cc1	0.8
O=C(NC1CCCC1)C1CCN(C(=O)Nc2cccc(Cl)c2)CC1	-1.63
O=C(CCl)NNc1nc(-c2ccccc2)c2cc(Cl)ccc2n1	0.44
CC1(C)Oc2ccc3ccc(=O)oc3c2/C(=C/NCCO)C1=O	-0.79
Cc1ccc(-c2nc(CSCC(=O)NC3CCN(Cc4ccccc4)CC3)c(C)o2)cc1	-4.77 (active)
COc1ccc(-c2csc3ncnc(N4CCN(S(=O)(=O)c5cccc(F)c5)CC4)c23)cc1	0.02
CCC(=O)OCc1c(C(F)(F)F)nn(C)c1Oc1cccc(C(F)(F)F)c1	-6.22 (active)
COc1ccc(CN2CCC(c3nc4ccc(Cl)cc4[nH]3)CC2)cc1	-7.29 (active)
O=C(NCCCc1ccccc1)C(=O)NCC1OCCN1S(=O)(=O)c1ccccc1 (stereo unspecified)	0.45
